This is part of a sample that, as a whole, favours compounds with a hit. Of some 83,000 tested, about 20% had one in any assay.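 Compound tested at a single concentration for 48 hours in 96-well plates; a percent growth value below 10 was scored as active.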 A number with no mark means an inactive call. Active and inactive are the calls of the source.
Tests used:
Assay in all cases: NCI-60 one-dose screen, 48 h (100 = growth as untreated, 0 = no growth, -100 = all killed)
Conditions in all cases: 10 µM unless noted
SK-MEL-2 melanoma = system: SK-MEL-2 melanoma
EKVX NSCLC = system: EKVX NSCLC
SN12C renal = system: SN12C renal
UO-31 renal = system: UO-31 renal
TK-10 renal = system: TK-10 renal
ACHN renal = system: ACHN renal
A498 renal = system: A498 renal
CCRF-CEM leukemia = system: CCRF-CEM leukemia
MOLT-4 leukemia = system: MOLT-4 leukemia
SR leukemia = system: SR leukemia
RPMI-8226 leukemia = system: RPMI-8226 leukemia
OVCAR-8 ovarian = system: OVCAR-8 ovarian
OVCAR-5 ovarian = system: OVCAR-5 ovarian
OVCAR-4 ovarian = system: OVCAR-4 ovarian
SK-OV-3 ovarian = system: SK-OV-3 ovarian
IGROV1 ovarian = system: IGROV1 ovarian
OVCAR-3 ovarian = system: OVCAR-3 ovarian
HS 578T breast = system: HS 578T breast
NCI/ADR-RES ovarian = system: NCI/ADR-RES ovarian
T-47D breast = system: T-47D breast

Row | Compound | growth (SK-MEL-2 melanoma) | growth (EKVX NSCLC) | growth (SN12C renal) | growth (UO-31 renal) | growth (TK-10 renal) | growth (ACHN renal) | growth (A498 renal) | growth (CCRF-CEM leukemia) | growth (MOLT-4 leukemia) | growth (SR leukemia) | growth (RPMI-8226 leukemia) | growth (OVCAR-8 ovarian) | growth (OVCAR-5 ovarian) | growth (OVCAR-4 ovarian) | growth (SK-OV-3 ovarian) | growth (IGROV1 ovarian) | growth (OVCAR-3 ovarian) | growth (HS 578T breast) | growth (NCI/ADR-RES ovarian) | growth (T-47D breast)
1 | O=C(/C(=C/c1ccc([N+](=O)[O-])cc1)SCc1ccc(Cl)cc1)c1ccc(F)cc1 | 81.3% | 59.7% | 45.9% | 45.8% | 94.7% | 54% | 70.5% | 4.66% (active) | 7.69% (active) | 0.569% (active) | -25.6% (active) | 57.8% | 95.4% | 60.9% | 63.9% | 58.4% | 54% | 27.9% | 51% | 36.4%
2 | O=C(Nc1ccc2ncnc(Nc3cccc(C(F)(F)F)c3)c2c1)c1cccs1 | 90.7% | 32.5% | 68.5% | 51.1% | 47.4% | 47.4% | 18.9% | 37.2% | 17.6% | 33.8% | 40.8% | 49.9% | 63.9% | 33.1% | 83.7% | 32.7% | 29.1% | 103% | 55.7% | 32.3%
3 | CCN1CCC[C@H]1c1cc(O)c2c(c1OC)C[C@H]1C[C@H]3[C@H](N)C(=O)C(C(N)=O)=C(O)[C@@]3(O)C(=O)C1=C2O | -43.9% (active) | -8.34% (active) | -3.68% (active) | -5.6% (active) | -8.12% (active) | -2.88% (active) | -14.7% (active) | 1.43% (active) | -16.8% (active) | -18.8% (active) | -18.8% (active) | -0.399% (active) | 4.81% (active) | -0.794% (active) | -1.89% (active) | -5.97% (active) | 2.36% (active) | -3.05% (active) | 9.29% (active) | -8.2% (active)
4 | Cc1cccc(C)c1NC(=O)CN(CC(C)C)CC(O)COc1ccccc1 (stereo not given) | 93.8% | 85.2% | 104% | 85.8% | 96.9% | 104% | 63.8% | 96.9% | 88.2% | 92.1% | 89.2% | 105% | 99.9% | 86.9% | 90.1% | 94.3% | 111% | 118% | 86.7% | 85.3%
5 | Cc1cc(Nc2nc(SCc3ccc(C(=O)Nc4ccc(F)cc4N)cc3)nn3cccc23)n[nH]1 | 18.2% | 31% | 29% | 31% | 48.8% | 21.1% | 5.84% (active) | 9.8% (active) | 6.29% (active) | 13.3% | 13.1% | 15.4% | 52.3% | 40.8% | 17.9% | 33.6% | 11.4% | 37.4% | 30.2% | 62.1%
6 | COc1ccc(-c2cn(-c3ccc(Cl)cc3)c(=S)[nH]2)cc1OC | 46.9% | 74.7% | 74.3% | 85.4% | 72.8% | 67% | 94.4% | 84.4% | 77.8% | 22.3% | 12.9% | 53% | 64.1% | 86.8% | 79.3% | 49.4% | 88.4% | 100% | 37% | 68.1%
7 | COc1ccc(C2CC(c3ccc(OC)cc3O)=NN2c2ccc(S(N)(=O)=O)cc2)cc1 (stereo not given) | 58.7% | 20.9% | 54.2% | 27.6% | 43.9% | 29.1% | 71.2% | 13.5% | 4.82% (active) | 8.1% (active) | -32.6% (active) | 43% | 83.7% | 42.3% | 69.2% | 13.2% | 47.7% | 78.1% | 54% | 24.5%
8 | O=C(Nc1ccccc1)NS(=O)(=O)c1c[nH]c(=S)[nH]c1=O | 91.5% | 99.6% | 103% | 89.3% | 97.6% | 108% | 112% | 113% | 90.8% | 87.3% | 103% | 94.9% | 113% | 105% | 69.9% | 106% | 110% | 108% | 104% | 75.1%
9 | C=C(C)[C@@H]1CC[C@]2(C(=O)OCCOCCOCC[P+](c3ccccc3)(c3ccccc3)c3ccccc3)CC[C@]3(C)[C@H](CC[C@@H]4[C@@]5(C)CC[C@H](C)C(C)(C)[C@@H]5CC[C@]43C)[C@@H]12 | -71.3% (active) | -67.2% (active) | -75.9% (active) | -89.8% (active) | -88.6% (active) | -92.6% (active) | -93.7% (active) | -63% (active) | -75.4% (active) | -56.8% (active) | -59.3% (active) | -81.3% (active) | -72.2% (active) | -85.6% (active) | -96.9% (active) | -70.5% (active) | -91.7% (active) | -39.2% (active) | -59.8% (active) | -68.5% (active)
10 | Cc1[nH]c2ncnc(Oc3ccc(NC(=O)Nc4ccc(Cl)c(C(F)(F)F)c4)cc3)c2c1C | 61.2% | 43% | 69% | 70.1% | 81.1% | 39.9% | 76% | 24.1% | 27.4% | 9.11% (active) | 44.7% | 52% | 98% | 90.1% | 91.9% | 54.6% | 56.3% | 73.8% | 64.5% | 36.9%
11 | C=C(C)[C@@H]1CC[C@]2(C(=O)O)CC[C@]3(C)[C@H](CC[C@@H]4[C@@]5(C)C[C@@H](CC#Cc6ccccc6)C(=O)C(C)(C)[C@@H]5CC[C@]43C)[C@@H]12 | 61.1% | 28.6% | 43.7% | 28.9% | 33.3% | 23.8% | 32.9% | 24.9% | 22.3% | 38% | 15.3% | 26.5% | 65.4% | 41.3% | 42.9% | 61.1% | 17.9% | 55.4% | 42.1% | 22.5%
12 | COC(=O)[C@]1(C)CCC[C@]2(C)[C@H]3C[C@H]4C(C(C)C)=C[C@]3(CC[C@H]21)[C@@H]1C(=O)N(CCC#N)C(=O)[C@@H]14 | 88.6% | 79.5% | 90.2% | 76.1% | 104% | 96.3% | 105% | 61.8% | 38.2% | 80.4% | 62% | 85.5% | 116% | 71.7% | 98.8% | 86.2% | 88.9% | 89.4% | 84.4% | 69.9%
13 | Cc1nnc(/N=C2\NC(=O)/C(=C/c3ccc(N(C)C)cc3)S2)s1 | 83.1% | 82.8% | 83.8% | 70.6% | 87.3% | 71.8% | 67% | 62.6% | 80.8% | 44.2% | 58.9% | 78.6% | 99.9% | 75.4% | 72% | 60% | 45.4% | 85.6% | 52.2% | 73.6%
14 | CCC1S/C(=N\N=C(/C)c2ccc[nH]2)N(c2ccccc2)C1=O (stereo not given) | 124% | 116% | 116% | 43% | 83.5% | 102% | 112% | -86.5% (active) | -50% (active) | 32.5% | 57.5% | 90.2% | 99.3% | 104% | 123% | -48.7% (active) | 89.7% | 124% | 85.2% | 122%
15 | C#Cc1ccccc1NC(=O)c1sc2nc3c(cc2c1N)CCCCC3 | 101% | 84.8% | 98.2% | 85.4% | 117% | 101% | 94.1% | 93.8% | 94.5% | 81.2% | 97.4% | 100% | 105% | 103% | 100% | 103% | 105% | 99.6% | 105% | 95%
16 | Nc1c(C(=O)Nc2ccccn2)sc2nc3c(cc12)C(=O)CCC3 | 32.9% | 34.4% | 43.6% | 59.3% | 64.2% | 59.5% | 2.05% (active) | 47.9% | 69.7% | 40.6% | 38.5% | 64.3% | 46.9% | 56.8% | 40.3% | 51.3% | 3.09% (active) | 1.79% (active) | 21.9% | 33.1%
